Assay outcomes deposited in PubChem BioAssay by National Center for Advancing Translational Sciences (NCATS).
Pf Dd2 growth: qHTS Primary assay for Inhibitors of Plasmodium falciparum Dd2 growth in vitro; P. falciparum Dd2 growth, SYBR Green, 72 h; Potency, µM (series often up to 28.9 µM), actives largely listed as inhibitors; 120,000 compounds, 4.3% hits; active = well fitted inhibition curve with a large enough effect; also: nearly all actives have a fitted effect of over 65% in size
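Readout: SYBR Green fluorescence, 485 nm excitation, 535 nm emission, after ~16 h lysis at 37C. Before that, Dd2-infected red cells (2.5% hematocrit) grew 72 h with compound, 29 uM top final concentration.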
Hits are given with their value; - = inactive; [ ] = dose if it differs, or a comment. Shown is part of a subset that was picked to be rich in hits.

SMILES	Pf Dd2 growth
Cc1c(CNC2CCCCC2)c(C(=O)O)c(C)n1Cc1ccc(Cl)cc1	-
CCc1ccc(CN2CCc3nc(N4CCN(c5ccccc5F)CC4)ncc3C2)cc1	8.91µM
O=C1c2[nH]nc(-c3ccccc3O)c2C(c2cccc(Cl)c2)N1Cc1cccnc1 (configuration not stated)	-
COc1ccccc1CN1CCC2(CC1)OC(=O)N(Cc1csc(C)n1)C2(C)c1ccccc1 (configuration not stated)	-
O=C(CCC[C@@H]1[C@H]2CCCN3CCC[C@@H](CN1C(=O)Nc1ccccc1)[C@@H]23)Nc1ccccc1	-
C#CCNC(=O)C1CCc2nnc(C3CCN(C(=O)c4ccccc4)CC3)n21 (configuration not stated)	-
COC(=O)[C@@H]1Cc2c([nH]c3ccccc23)[C@H]2C[C@@H](NCCO)C[C@@H](c3ccc(F)cc3)N21	-
COc1ccc(CN2CCC3(CC2)CNC(=O)c2ccccc2O3)cc1	-
Cn1cnc(C(=O)N2CCCN(S(C)(=O)=O)c3ccccc32)c1	-
Cc1cc2nc3n(c(=O)c2n1CC(=O)Nc1cccc(C#N)c1)CCCCC3	-
CCn1c(C2CCNCC2)nn(Cc2cnn(-c3ccccc3F)c2)c1=O	-
Cc1cccc(NC(=O)Nc2ccc(C)n(CC(=O)NCCC(C)C)c2=O)c1	-
O=[N+]([O-])c1cccc(-c2noc([C@@H]3C[C@@H](O)CN3Cc3cccs3)n2)c1	-
O=C(NCCCN1CCCc2ccccc21)c1ccc(N2CC3CC(C2)[C@H]2CCCC(=O)N2C3)nc1 (some centres not stated)	11.2µM
Cc1cnc(CNCC2(O)CNCCOC2)cn1 (configuration not stated)	-
O=C(NCCn1ccn2nc(-c3ccc(F)cc3)cc2c1=O)c1ccsc1	-
Cn1cccc1C(=O)N[C@@H]1CN(c2ncccn2)C[C@H]1CO	-
O=C(NCc1cccs1)c1nc(-c2cccc(C(F)(F)F)c2)c2cnccn12	1.8µM
CN1c2cc(C(=O)Nc3ccc(C(F)(F)F)cc3)ccc2C(=O)N2CCCCCC21 (configuration not stated)	11µM
O=C(NCCc1nc(-c2ccccc2)cs1)C1CC(=O)N(c2n[nH]c3ccccc23)C1 (configuration not stated)	-
CCOC(=O)c1c(NC(=O)C2c3ccccc3Oc3ccccc32)sc2c1CCC(CC)C2 (configuration not stated)	-
COc1ccc(CNC(=O)N2C[C@@H](Oc3ccccc3)C[C@@H]2C(=O)N2CCOCC2)cc1	-
Cc1cc(F)ccc1OC1CN(CC2CC2)C1	-
COc1ccc(-c2cc(N3CCC(NC(=O)c4ccccc4C)C3)n[nH]2)cc1 (configuration not stated)	-
COc1ccc(C(=O)N2CCN(C(=O)COc3ccccc3)CC2)cc1OC	-
SMILES	Pf Dd2 growth
COc1ccc(C(=O)N[C@H]2CO[C@H]3[C@@H]2OC[C@H]3OCc2ccccc2)cc1	-
O=C1CC(c2ccccc2)Cc2[nH]c(=O)c(C(=O)Nc3cccc(Cl)c3)cc21 (configuration not stated)	-
O=C1NCC2(CCN([S+](=O)([O-])c3cccs3)CC2)Oc2ccccc21	-
O=C(c1ccc(Cl)cc1)N1CCC2(C1)C(=O)N(Cc1ccccc1)c1ccccc12 (configuration not stated)	-
CC(C)=CCN1CCCC2(Cc3ccccc3CNC2=O)C1 (configuration not stated)	10µM
CS(=O)(=O)c1ccc(OCC2(CNC(=O)N3CCOCC3)C[C@@H](O)[C@@H](O)C2)cc1 (some centres not stated)	-
Cc1noc(C)c1S(=O)(=O)N1CCCC(Cc2nncn2C)C1 (configuration not stated)	-
Cc1noc(-c2ccn3c(CNC(=O)c4ccc(F)cc4Cl)nnc3c2)n1	-
COc1ccc(-c2nc(C(C)C)nc3c2CCN(C(=O)NC2CCCC2)CC3)cc1	-
Cc1nc(C)c(C(=O)N(C)C2CCc3nn(CC4CC4)c(=O)n3CC2)s1 (configuration not stated)	-
COc1cc(C(=O)NCC(c2cccnc2)N2CCc3ccccc3C2)cc(OC)c1OC (configuration not stated)	-
O=C(O)c1ccc2c(c1)N(Cc1ccc(F)cc1Cl)C(=O)c1ccccc1S2	-
O=C(NC1CCCC1)c1c(OCC2CC2)cc(=O)n2c1CCOCC2	-
CCc1nc2c(c(-c3ccc(Cl)cc3)n1)CN(Cc1ccc(C)cc1)CC2	-
COc1ccc(-c2nnc(C[C@@H]3C[C@@H](C(C)C)[C@H](CN(C)CCc4ccccn4)C=C3C)o2)cc1	11µM
Cc1ncc2n1C(=O)N(C1CCN(CC3CC3)CC1)C2	-
COc1ccc2cc(C(=O)N3CCc4nn(C)c(=O)n4CC3)[nH]c2c1	-
CCCN1CCCn2nc(CNC(=O)Nc3ccccc3SC)cc2C1	-
Cc1ccc(O)c(C(CC(=O)NCC2(c3ccccc3)CCCC2)c2ccccc2)c1 (configuration not stated)	10µM
CCC(=O)N1CCc2sc(C(=O)NCc3ccc(C)cc3)cc2C1	-
O=C(c1cc[nH]c(=O)c1)N1CCCn2ccnc2C1c1ccccc1 (configuration not stated)	-
CCc1nc2c(c(-c3ccc(OC)cc3)n1)CCN([S+](=O)([O-])c1cccs1)CC2	-
COc1ccc2nc([C@H]3CCN(CCCc4ccccc4)C3)[nH]c2c1	11µM
COc1ccccc1C(=O)N1C[C@@H](F)C[C@H]1C(=O)N1CCOCC1	-
CCOC(=O)C1CCN(Cc2ccccc2OCC(O)CN(C)C2CCCCC2)CC1 (configuration not stated)	10µM
SMILES	Pf Dd2 growth
Cc1noc([C@@H]2CC(F)(F)CN2C(=O)CCc2c(C)noc2C)n1	-
O=C([C@H]1C[C@H](Oc2ccccc2)CN1C(=O)c1ccco1)N1CCOCC1	-
COCCN1CCNc2nc(CNCc3cccc(Cl)c3)n(Cc3ccccc3)c2C1=O	-
Cc1cccc(OCC(=O)N2CCC3(CC2)NC(=O)N(Cc2ccccc2)C3=O)c1	-
O=C(c1onc2ccccc12)N1CCC2(CCCNC2)C1 (configuration not stated)	-
CN(C)c1ccc(CNC(=O)Cn2c(-c3cccs3)cc3cc(Cl)ccc32)cc1	-
Cc1ccccc1OCC(=O)Nc1ccc(-c2nc3ccccc3o2)cc1	-
CCOc1cc(=O)n2c(c1C(=O)Nc1cccc(C(F)(F)F)c1)CCCC2	-
Cc1cccc(C)c1NC(=O)C1CCN(S(=O)(=O)c2cccc3nsnc23)CC1	-
CCC1CCCCN1C(=O)CSc1nc2c([nH]c3ccccc32)c(=O)n1-c1ccc(OC)cc1 (configuration not stated)	13µM
CCn1nc(C)c(CCN(C)C(=O)Cn2nc3n(c2=O)CCC(N)CC3)c1C (configuration not stated)	-
COc1ccc(C(=O)NC2CCN(c3cc(-c4ccc(OC)cc4)[nH]n3)C2)cc1 (configuration not stated)	-
Cc1ccc(NC(=O)C2CCC(CNS(=O)(=O)c3cccc4nsnc34)CC2)c(C)c1 (configuration not stated)	-
CCOc1ccc(C(=O)N2C[C@@H](COC)[C@H](C(N)=O)C2)cc1	-
COc1ccc(-c2cc(C(F)(F)F)n3nc(C(=O)Nc4cccc(Cl)c4C)cc3n2)cc1	-
COc1ccc(CNC(=O)C2CCN(Cc3nc(-c4ccc(OC)c(OC)c4)oc3C)CC2)cc1	-
CCOC(=O)N1CCc2c(sc3c2c(=O)n(-c2ccc(CC)cc2)c(=O)n3Cc2cccc(Cl)c2)C1	-
CC(C)CCNC1(Cc2cc(CN3CCOCC3)on2)COC1	-
COc1ccccc1CC(=O)N1CCCc2ncc(C(=O)Nc3cccc(Cl)c3)cc21	2.5µM
